The source of these data is PubChem BioAssay (EPA / NIEHS).

Experiment [1] is described as follows: ATG_E_Box_CIS: Attagene CIS-FACTORIAL HepG2 Assay for human Enhancer Box (E-box) (AID 2282936). The note with it: HepG2 E-box cis-reporter transcription, actives raise or lower the signal. The method in brief:
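Multiplexed CIS reporter system in transiently transfected HepG2 cells measures native transcription factor activity. Reporter RNA after 24 h exposure is profiled by RT-PCR-capillary electrophoresis.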

A short description of experiment [2]: ATG_M_61_CIS: Attagene CIS-FACTORIAL HepG2 Assay for M61 Transcription Factor (Internal Marker) (AID 2282937). The note with it: HepG2 Attagene CIS-FACTORIAL M61 internal marker reporter; actives raise or lower the signal. The method in brief:
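Multiplexed reporter mRNA assay, HepG2 human hepatoma cells, 24 h treatment. Signal: FAM-labelled, HpaI-digested RT-PCR fragments by CE. Fit: bidirectional, baseline DMSO.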

Experiment [3] is described as follows: ATG_EGR_CIS: Attagene CIS-FACTORIAL HepG2 Assay for human Early Growth Response 1 (EGR1) (AID 2282938). The following applies: HepG2 Attagene CIS-FACTORIAL EGR reporter mRNA; actives raise or lower the signal. The method in brief:
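Multiplexed cis-reporter system in human hepatoma HepG2 cells, transiently transfected. Cells are dosed for 24 h; reporter transcripts are amplified, fluorescently tagged and sized by capillary electrophoresis, with DMSO as negative control.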

Experiment [4] is described as follows: ATG_M_19_CIS: Attagene CIS-FACTORIAL HepG2 Assay for M19 Transcription Factor (Internal Marker) (AID 2282939). The following applies: HepG2 Attagene CIS-FACTORIAL M19 internal marker reporter; actives raise or lower the signal. An outline of the steps: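 HepG2 cells transiently transfected with cis-regulated multiple reporter transcription units were dosed for 24 h; reporter mRNA was quantified by RT-PCR, 6-FAM primer-extension labelling, HpaI digestion and capillary electrophoresis, with bidirectional fitting against DMSO baseline.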

Experiment [5] can be described thus: ATG_ERE_CIS: Attagene CIS-FACTORIAL HepG2 Assay for Estrogen Response Element (ERE) (AID 2282940). The note with it: HepG2 ERE cis-reporter, Attagene RNA transcript; actives raise or lower the signal. The method in brief:
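HepG2 cells transiently transfected with cis-promoter-driven multiplexed reporter transcription units report endogenous TF activity. After 24 h compound exposure, reporter mRNA is quantified by RT-PCR with capillary electrophoresis fluorescence; bidirectional fitting versus DMSO baseline.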

Experiment [6] in a line: ATG_Ets_CIS: Attagene CIS-FACTORIAL HepG2 Assay for human Erythroblast Transformation Specific (ETS) (AID 2282941). The following applies: HepG2 ETS cis-reporter transcription, actives raise or lower the signal. The method in brief:
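After transient cis-reporter transfection, HepG2 cells receive test chemical for 24 h. Reporter mRNA levels, measured by RT-PCR and capillary electrophoresis fluorescence, are analysed bidirectionally relative to the DMSO baseline.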

Experiment [7] concerns the target Hepatocyte nuclear factor 3-beta (Homo sapiens) (UniProt Q9Y261). Nature of the experiment: ATG_FoxA2_CIS: Attagene CIS-FACTORIAL HepG2 Assay for human Forkhead box A2 (FOXA2) (AID 2282942). The note with it: HepG2 cis-reporter transcription factor activity, 24 h; actives raise or lower the signal. An outline of the steps: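 Multiplexed cis-element reporter assay in transiently transfected HepG2. Twenty-four hours post-dosing, RNA was reverse-transcribed, amplified, FAM-labelled, HpaI-digested and separated by CE. Activity gain or loss relative to DMSO.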

The nature of experiment [8]: ATG_FoxO_CIS: Attagene CIS-FACTORIAL HepG2 Assay for human Forkhead box O (FoxO) (AID 2282943). The following applies: HepG2 Attagene cis-reporter, FoxO element, mRNA; actives raise or lower the signal. An outline of the steps:
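Values reflect reporter mRNA induction or loss in HepG2 cells 24 h post-dosing, fitted bidirectionally with DMSO as negative control and baseline. Detection used RT-PCR and fluorescence capillary electrophoresis.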

Experiment [9] is described as follows: ATG_GATA_CIS: Attagene CIS-FACTORIAL HepG2 Assay for human GATA Binding Protein (AID 2282944). The note with it: HepG2 GATA cis-element reporter, Attagene multiplex mRNA; actives raise or lower the signal. An outline of the steps: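 HepG2 cells transiently transfected with multiplexed cis-element reporter units reflecting endogenous transcription factor activity; reporter mRNA measured after 24 h dosing by RT-PCR, 6-FAM labeling, HpaI digestion and capillary electrophoresis. Bidirectional fitting versus DMSO baseline.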

Experiment [10] can be described thus: ATG_GLI_CIS: Attagene CIS-FACTORIAL HepG2 Assay for human Zinc Finger Protein GLI1 (AID 2282945). The note with it: HepG2, Attagene cis-factorial reporter mRNA, GLI element; actives raise or lower the signal. The method in brief:
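HepG2 cells transiently transfected with cis-promoter multiplexed reporter units report endogenous transcription factor activity. After 24 h chemical exposure, reporter mRNA was quantified by RT-PCR, 6-FAM labelling, HpaI digestion and capillary electrophoresis, with bidirectional fitting against DMSO.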

A short description of experiment [11]: ATG_GRE_CIS: Attagene CIS-FACTORIAL HepG2 Assay for human Glucocorticoid Response Elements (GRE) (AID 2282947). The note with it: HepG2 GRE cis-reporter, Attagene multiplex mRNA; actives raise or lower the signal. The method in brief:
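Following 24 h chemical exposure of transiently transfected HepG2 cells, total RNA was reverse-transcribed and reporter cDNA amplified, fluorescently labelled and sized by capillary electrophoresis. Signal gain or loss was fitted relative to DMSO vehicle.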

Experiment [12] can be described thus: ATG_ISRE_CIS: Attagene CIS-FACTORIAL HepG2 Assay for human Interferon Regulatory Factor 1 (IRF1) binding to an Interferon-Stimulated Response Element (ISRE) (AID 2282948). The following applies: HepG2 ISRE cis-reporter (Attagene), mRNA transcription readout; actives raise or lower the signal. The method in brief: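 Quantitation relies on labelled RT-PCR fragments separated by capillary electrophoresis. Human HepG2 cells bearing cis-promoter reporter constructs were treated 24 h; DMSO served as baseline for bidirectional fitting.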

Experiment [13] can be described thus: ATG_M_32_CIS: Attagene CIS-FACTORIAL HepG2 Assay for M32 Transcription Factor (Internal Marker) (AID 2282949).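 Also: background control marker of the multiplexed CIS panel rather than a real target.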 The following applies: HepG2 Attagene cis-factorial M32 reporter, mRNA; actives raise or lower the signal. An outline of the steps:
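HepG2 cells transiently transfected with multiplexed cis-regulated reporter units, dosed 24 h. Reporter mRNA quantified by RT-PCR, 6-FAM labelling, HpaI digestion and capillary electrophoresis; bidirectional fit vs DMSO.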

Experiment [14] is described as follows: ATG_M_06_CIS: Attagene CIS-FACTORIAL HepG2 Assay for M06 Transcription Factor (Internal Marker) (AID 2282950). The following applies: HepG2 Attagene CIS-FACTORIAL M06 internal marker reporter; actives raise or lower the signal. The method in brief:
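HepG2 cells transiently transfected with cis-regulated multiple reporter transcription units were exposed to chemical for 24 h; reporter mRNA was quantified by RT-PCR, 6-FAM primer labelling, HpaI digestion and capillary electrophoresis, fitted bidirectionally against DMSO.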

The target of experiment [15] is Hepatocyte nuclear factor 6 (Homo sapiens) (UniProt Q9UBC0). Nature of the experiment: ATG_HNF6_CIS: Attagene CIS-FACTORIAL HepG2 Assay for human Hepatocyte Nuclear Factor 6 (HNF6) (AID 2282952). The following applies: HepG2 Attagene cis-factorial HNF6 reporter transcription; actives raise or lower the signal. An outline of the steps: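 HepG2 cells transiently transfected with cis-element-driven multiplexed reporter units measuring endogenous transcription factor activity. After 24 h exposure, reporter mRNA quantified by RT-PCR, FAM-labelled fragments and capillary electrophoresis; bidirectional fitting versus DMSO.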
Chain of Hepatocyte nuclear factor 6 (Homo sapiens) (Q9UBC0 whole entry, looked up, the tested form may be a part): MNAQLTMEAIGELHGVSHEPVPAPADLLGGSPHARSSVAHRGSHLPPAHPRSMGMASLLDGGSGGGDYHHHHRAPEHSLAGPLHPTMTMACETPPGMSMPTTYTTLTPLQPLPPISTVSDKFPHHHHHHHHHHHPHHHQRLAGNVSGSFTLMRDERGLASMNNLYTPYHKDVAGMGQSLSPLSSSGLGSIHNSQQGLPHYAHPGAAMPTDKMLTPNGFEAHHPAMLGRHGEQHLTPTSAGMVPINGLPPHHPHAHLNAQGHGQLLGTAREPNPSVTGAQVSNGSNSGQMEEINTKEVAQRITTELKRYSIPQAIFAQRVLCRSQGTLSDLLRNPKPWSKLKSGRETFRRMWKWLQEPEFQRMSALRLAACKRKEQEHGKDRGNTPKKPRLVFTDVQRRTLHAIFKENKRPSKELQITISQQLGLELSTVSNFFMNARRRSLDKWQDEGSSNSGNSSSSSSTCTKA

Experiment [16] in a line: ATG_MRE_CIS: Attagene CIS-FACTORIAL HepG2 Assay for human Metal Responsive Element (MRE) (AID 2282954). The note with it: HepG2 MRE cis-reporter transcription, Attagene multiplex; actives raise or lower the signal. The method in brief: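 Step one: transfect HepG2 with cis-regulated reporter units. Step two: dose 24 h. Step three: isolate RNA, RT-PCR, 6-FAM label, HpaI digest, capillary electrophoresis. Fit bidirectionally to DMSO.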

Experiment [17] has as its target Paired box protein Pax-6 (Homo sapiens) (UniProt P26367). Kind of experiment: ATG_Pax6_CIS: Attagene CIS-FACTORIAL HepG2 Assay for human Paired Box 6 (PAX6) (AID 2282956). The following applies: HepG2 CIS-FACTORIAL PAX6 reporter transcription, RNA readout; actives raise or lower the signal. The method in brief:
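After twenty-four hours of chemical exposure, transfected HepG2 cells are harvested for RNA. Cis-promoter reporter transcripts are amplified, fluorescently labelled and sized by capillary electrophoresis, with gain and loss of signal scored against DMSO.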

Experiment [18] can be described thus: ATG_PBREM_CIS: Attagene CIS-FACTORIAL HepG2 Assay for human Phenobarbital-responsive Enhancer Module (PBREM) (AID 2282955). The note with it: HepG2 PBREM cis-reporter, Attagene multiplexed transcription; actives raise or lower the signal. The method in brief:
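Multiplexed cis-reporter readout in human hepatoma HepG2 cells; PBREM-regulated transcript quantified after 24 h exposure by fluorescent RT-PCR fragment analysis. Signal changes up or down fitted relative to DMSO.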

The target in experiment [19] is Hypoxia-inducible factor 1-alpha (Homo sapiens) (UniProt Q16665). Nature of the experiment: ATG_HIF1a_CIS: Attagene CIS-FACTORIAL HepG2 Assay for human Hypoxia Inducible Factor 1 (HIF1A) (AID 2282951). The following applies: HepG2 Attagene cis-factorial HIF1a reporter transcription; actives raise or lower the signal. The method in brief: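 Cis-element reporter constructs were transiently transfected into HepG2 cells, which were treated for 24 h; reporter RNA was reverse-transcribed, amplified, labelled and resolved by capillary electrophoresis.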
Chain of Hypoxia-inducible factor 1-alpha (Homo sapiens) (Q16665 whole entry, looked up): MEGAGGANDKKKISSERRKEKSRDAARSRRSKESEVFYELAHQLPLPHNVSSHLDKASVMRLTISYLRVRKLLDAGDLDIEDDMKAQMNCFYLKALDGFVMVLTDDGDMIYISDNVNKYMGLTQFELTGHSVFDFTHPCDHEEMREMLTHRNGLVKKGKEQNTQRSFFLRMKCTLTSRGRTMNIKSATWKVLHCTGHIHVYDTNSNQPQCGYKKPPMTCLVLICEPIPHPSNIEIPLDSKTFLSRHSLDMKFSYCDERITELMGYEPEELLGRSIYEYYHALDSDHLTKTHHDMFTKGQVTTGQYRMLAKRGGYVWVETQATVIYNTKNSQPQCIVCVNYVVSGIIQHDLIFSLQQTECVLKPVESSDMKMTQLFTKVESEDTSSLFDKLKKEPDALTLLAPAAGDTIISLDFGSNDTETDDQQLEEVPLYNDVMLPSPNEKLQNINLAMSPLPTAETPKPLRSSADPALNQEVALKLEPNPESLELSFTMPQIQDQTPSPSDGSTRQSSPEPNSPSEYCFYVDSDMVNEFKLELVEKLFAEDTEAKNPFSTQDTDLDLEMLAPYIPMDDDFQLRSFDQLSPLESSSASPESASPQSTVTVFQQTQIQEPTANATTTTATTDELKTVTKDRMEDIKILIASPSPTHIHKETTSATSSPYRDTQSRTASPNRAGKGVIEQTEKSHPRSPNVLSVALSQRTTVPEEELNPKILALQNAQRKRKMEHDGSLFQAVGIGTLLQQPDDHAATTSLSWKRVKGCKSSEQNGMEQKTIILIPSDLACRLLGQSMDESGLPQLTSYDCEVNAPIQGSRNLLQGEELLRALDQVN

Experiment [20] addresses Heat shock factor protein 1 (Homo sapiens) (UniProt Q00613). Kind of experiment: ATG_HSE_CIS: Attagene CIS-FACTORIAL HepG2 Assay for human Heat Shock Transcription Factor 1 (HSE) (AID 2282953). The note with it: HepG2 HSE cis-reporter, Attagene RNA transcription; actives raise or lower the signal. The method in brief:
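HepG2 cells transiently transfected with multiple reporter transcription units under cis-regulatory promoter control, measuring endogenous transcription factor activity. After 24 h chemical exposure, reporter mRNA quantified by RT-PCR, fluorescent labelling, HpaI digestion and capillary electrophoresis; bidirectional fit versus DMSO.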

Several values for one entry are separate records, joined by “and”; a condition that tells them apart may be missing. Equal values may be shown once. Where a structure was tested more than once in an assay, its records may differ in their call. Activity calls are given as the source filed them. The calls were made as follows: active = hit-call score of the fitted dose curve at least 0.9, where 1 is the maximum; inactive = score below 0.9.

Chain of Paired box protein Pax-6 (Homo sapiens) (P26367 whole entry, looked up): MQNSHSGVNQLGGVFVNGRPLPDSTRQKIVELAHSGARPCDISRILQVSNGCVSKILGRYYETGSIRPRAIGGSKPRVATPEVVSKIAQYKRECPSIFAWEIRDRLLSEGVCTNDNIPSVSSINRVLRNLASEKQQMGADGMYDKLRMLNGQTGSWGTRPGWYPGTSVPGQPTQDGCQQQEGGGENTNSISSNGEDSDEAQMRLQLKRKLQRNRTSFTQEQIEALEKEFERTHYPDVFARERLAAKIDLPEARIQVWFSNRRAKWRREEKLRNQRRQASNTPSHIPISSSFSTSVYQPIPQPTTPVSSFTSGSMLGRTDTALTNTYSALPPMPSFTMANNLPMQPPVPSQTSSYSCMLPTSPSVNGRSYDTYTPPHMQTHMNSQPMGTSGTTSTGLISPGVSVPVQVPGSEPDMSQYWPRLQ
Chain of Hepatocyte nuclear factor 3-beta (Homo sapiens) (Q9Y261 whole entry, looked up): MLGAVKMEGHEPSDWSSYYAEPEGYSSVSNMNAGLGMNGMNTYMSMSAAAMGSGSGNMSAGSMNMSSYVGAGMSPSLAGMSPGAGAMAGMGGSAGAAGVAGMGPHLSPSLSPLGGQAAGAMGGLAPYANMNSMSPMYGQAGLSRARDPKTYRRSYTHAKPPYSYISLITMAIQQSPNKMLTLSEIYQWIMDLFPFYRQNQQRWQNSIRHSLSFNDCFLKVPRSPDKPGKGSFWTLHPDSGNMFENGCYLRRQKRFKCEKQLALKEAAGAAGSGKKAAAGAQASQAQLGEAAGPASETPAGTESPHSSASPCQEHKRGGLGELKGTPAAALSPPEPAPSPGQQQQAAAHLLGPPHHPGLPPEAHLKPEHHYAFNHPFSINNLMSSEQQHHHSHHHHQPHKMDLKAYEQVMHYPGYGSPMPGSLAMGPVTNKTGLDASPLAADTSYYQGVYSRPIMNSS
Chain of Heat shock factor protein 1 (Homo sapiens) (Q00613 whole entry, looked up): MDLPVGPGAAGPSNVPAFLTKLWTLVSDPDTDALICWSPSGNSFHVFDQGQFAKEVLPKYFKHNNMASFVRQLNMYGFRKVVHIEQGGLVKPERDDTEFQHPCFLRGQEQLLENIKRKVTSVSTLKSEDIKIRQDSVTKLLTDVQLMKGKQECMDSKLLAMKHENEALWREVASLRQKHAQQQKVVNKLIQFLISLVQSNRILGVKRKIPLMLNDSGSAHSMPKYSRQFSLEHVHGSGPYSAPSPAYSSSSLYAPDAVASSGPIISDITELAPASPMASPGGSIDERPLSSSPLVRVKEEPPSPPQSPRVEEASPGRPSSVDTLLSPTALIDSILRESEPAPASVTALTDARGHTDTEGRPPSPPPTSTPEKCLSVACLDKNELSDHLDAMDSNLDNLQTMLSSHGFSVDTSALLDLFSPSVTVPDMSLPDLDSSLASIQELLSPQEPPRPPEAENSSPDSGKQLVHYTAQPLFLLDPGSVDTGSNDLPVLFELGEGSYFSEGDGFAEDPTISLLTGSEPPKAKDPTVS

On to `O=C(O)C(F)(F)C(F)(F)C(F)(F)C(F)(F)C(F)(F)C(F)(F)C(F)(F)C(F)(F)F`, for which the result in experiment [1], in experiment [2], in experiment [3], in experiment [4], in [6] and in [7] was inactive. The call in experiment [8], in experiment [9], in experiment [10], in experiment [11], in experiment [12] and in [13] was inactive. Besides, the result in [14], in experiment [15], in experiment [16] and in experiment [17] was inactive. Further, the AC50 in [3] is 150 µM (active) and 50 µM (active); in [5] it was 39.4 µM (active) and 38.2 µM (active) and 15.2 µM (active); in experiment [12], 150 µM (active) and 46.3 µM (active); in [16], 210 µM (active) and 50 µM (active); in [17], 224 µM (active) and 50 µM (active).
As to `CCC(C)(c1ccc(O)cc1)c1ccc(O)cc1`, the AC50 in [1] was 43.5 µM (active); in experiment [3] it was 48.8 µM (active); in [5], 198 nM (active) [middle of 4 runs]; in experiment [6] it was 53.8 µM (active); in [9], 44.9 µM (active); in experiment [10], 60.5 µM (active). Further, the AC50 is 45.6 µM (active) and 50.3 µM (active) and 33.4 µM (active) in experiment [12]; 51.8 µM (active) in [15]; 1.17 µM (active) in [18]; 52.8 µM (active) and 62.6 µM (active) and 24.6 µM (active) in experiment [17]. Moreover, the result in experiment [1], in [2], in [3], in experiment [4], in experiment [6] and in [7] was inactive. In addition, the result in [8], in experiment [9], in experiment [10], in experiment [12], in experiment [13] and in experiment [14] was inactive. Besides, the result in experiment [15], in experiment [18] and in experiment [17] was inactive.
As for `O=C(O)C(F)(F)C(F)(F)C(F)(F)C(F)(F)C(F)(F)F`, the outcome in experiment [1], in experiment [2], in experiment [3], in experiment [4], in experiment [5] and in experiment [6] was inactive. Moreover, the result in experiment [7], in [8], in experiment [9], in experiment [10], in experiment [11] and in experiment [12] was inactive. Further, the molecule was classed as inactive in [13], in experiment [14], in [19], in [15], in [20] and in [16]. Further, the result in experiment [18] and in [17] was inactive. The AC50 in [19] was 5.86 µM (active).

The term AC50 denotes the concentration at which the activity in the assay is half-maximal.
